Bioassay records from PubChem BioAssay.
Hits are enriched below; roughly 3.6% of the tested compounds scored in any of these assays.
HepG2 tox = HepG2 cytotoxicity, counter-screen for TGF-b inhibitors; HepG2 CAGA-GFP viability, ATP luminescence, 18 h; Potency, µM (doses to about 46.1 µM), for inactives: at the highest dose activity change, negative = cytotoxicity, usual class: cytotoxic; actives 0.76% (n = 410,000); AID 588856
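HepG2 CAGA-GFP cells (1000/well, DMEM with 1% FBS) received compound, then TGF-beta at 500 pg/mL final, and were incubated 18 hours at 37 degrees C. Viability was read by CellTiter-Glo luminescence. Media-only wells were set as complete cell-killing and DMSO as no toxicity.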
Nrf2 ARE act = Nrf2 pathway activation; AREc32 ARE-luciferase reporter (MCF7-derived line), luminescence, 24 h; Potency, µM (highest dose often 46.1 µM), for the others: at the highest dose activation, actives largely listed as activators; actives 0.31% (n = 410,000); note: % of control where 0% means no effect; nearly all actives have a fitted effect of over 65% in size
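AREc32_Fluc, 1000 cells/well, OPTI-MEM + 5% FBS, o/n 37 deg C 5% CO2; 23 nL cpd by pin tool, 24 hr; Steady-Glo 30 min RT, luminescence.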
Nrf2 block = Nrf2 pathway inhibition; A549 ARE-Fluc reporter, luciferase luminescence, 18-24 h; Potency, µM (highest dose often 46 µM), inactives show top-dose activity change, negative = inhibition, actives largely listed as inhibitors; actives 2.1% (n = 360,000); AID 504444; note: % is set by controls: 0 for no effect and ±100 for the full control effect; nearly all actives have a fitted effect of over 60% in size
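Reporter: ARE-Fluc in A549. Exposure: 18-24 h, 37 °C, 5% CO2, 5% FBS OPTI-MEM. Readouts: fluorescent cytotoxicity (CellTiter-Fluor), then luminescent Nrf2 signal after BugLite.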
TGFb inhibitor = inhibitors of TGF-b signaling | Potency, µM (titrated, usually from 46.1 µM), without a hit: top-dose activity, negative = inhibition, usual class: inhibitors | HepG2 CAGA-GFP TGF-b/SMAD3 reporter, GFP fluorescence, 18 h; TGF-beta stimulated, 500 pg/mL final | actives 1.2% (n = 410,000); note: % is set by controls: 0 for no effect and ±100 for the full control effect; nearly all actives have a fitted effect of over 65% in size
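GFP signal (ex488/em500-530) from TGF-beta-stimulated HEPG2 CAGA-GFP cells, 500 pg/mL final, 18 h at 37 degrees C in DMEM plus 1% FBS, normalized to unstimulated and DMSO-stimulated controls.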
A549 tox = kills or reduces viability of A549 cells in Nrf2 counter-screen | A549 ARE-Fluc cells, CellTiter-Fluor viability, 18-24 h | Potency, µM (top dose mostly 46 µM), for the others: at the top dose activity change, negative = cytotoxicity, actives largely listed as inhibitors | actives 0.16% (n = 390,000) | AID 504648; note: % is set by controls: 0 for no effect and ±100 for the full control effect
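A549 ARE-Fluc cells in 5% FBS OPTI-MEM, 5000 cells/well, rested 2 h then exposed to compounds in concentration-response for 18-24 h at 37 °C. Viability by CellTiter-Fluor fluorescence (Ex 405/Em 525) after 30 min; luciferase luminescence (BugLite, 15 min, RT) read afterwards.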
The depositor's hits bear a star; ? = inconclusive; . = no result shown. Calls come from the whole dose curve; as a rule, active = well fitted curve in the direction sought with a large enough effect; inconclusive = small, poorly fitted or top-dose-only effect, or another doubt; inactive = no such curve, though single readings can be large; an effect the other way counts as inactive or inconclusive. Potency is the fitted concentration of half-maximal effect.

SMILES | HepG2 tox | Nrf2 ARE act | Nrf2 block | TGFb inhibitor | A549 tox
CN(Cc1ccccc1)C(=O)c1ccc(Nc2nc(C(N)Cc3ccc(C(F)(F)F)cc3)cs2)nc1 (stereo unspecified) | 10µM* | -4% | . | ? | .
CC(=O)c1ccc(NC(=O)c2cc(C)nc3ccccc23)cc1 | 3% | 4% | ? | 25% | 1%
COc1ccc(-c2nc(Cn3c(SCc4ccc(C)cc4)nc4cccnc43)c(C)o2)cc1OC | -32% | -2% | ? | 10µM* | -30%
Cc1cccc(-c2nnn3c2nc(NCCC(C)C)c2ccccc23)c1 | -24% | 1% | -2% | -30% | 2%
COC(=O)c1sc2cccc(F)c2c1S(=O)(=O)NCc1ccc(Cl)cc1 | 6% | 11µM* | -19% | 5% | -1%
O=C(O)CCC(=O)N1CCN(S(=O)(=O)c2cccs2)CC1 | -10% | 0% | 11% | ? | 0%
O=C(O)CCCNC(=O)c1cncc(Br)c1 | 11% | 0% | . | -4% | 1%
COc1ccc(-c2cc3nc(CCl)[nH]c(=O)c3s2)cc1 | 22µM* | 12% | ? | ? | -1%
CCc1ccc(-c2nc3c(=O)n(C)c(=O)nc-3n(CC)n2)cc1 | 1.3µM* | . | 15µM* | 0.89µM* | ?
COc1ccc(Cn2cc(C(=O)c3ccc(OC)cc3)c(=O)c3cc4c(cc32)OCCO4)cc1 | -33% | 0% | 19% | -29% | -10%
CC(=O)Nc1ccc(NC(=O)COC(=O)c2c(-c3ccccc3)noc2C)cc1 | 13% | 0% | 9% | 6% | -1%
CS(=O)(=O)c1ccccc1-c1nnc(NC(=O)c2ccc(S(=O)(=O)N3CCCC3)cc2)o1 | -18% | -1% | -5% | 0% | 1%
CN1CCOc2cc(S(=O)(=O)Nc3ccc(F)cc3)ccc21 | 3% | 0% | . | ? | -5%
COc1cccc(S(=O)(=O)Nc2ccc3c(c2)[C@H]2C[C@H](CC(=O)N[C@@H](C)c4ccccc4)O[C@H](CO)[C@H]2O3)c1 | -12% | 0% | . | 6% | .
Cc1ccc(-n2ncc(C(=O)NCCN3CCc4ccccc4C3)c2C2CCN(C(=O)OC(C)(C)C)CC2)cc1 | -100% | -4% | ? | ? | ?
COc1ccc(C(C)(C)C)cc1NC(=O)Nc1ccc2c(c1)OCO2 | -2% | -1% | 23µM* | ? | ?
CCCC(=O)NC(=S)Nc1ccc(S(=O)(=O)N2CCc3ccccc32)cc1 | -10% | -1% | 21µM* | ? | -14%
COc1ccc([C@@H]2C(C#N)=C(N)S[C@@H](c3ccccc3)[C@@H]2[N+](=O)[O-])cc1 | -18% | 2% | 21µM* | 0% | -15%
CC(C)C(c1nnnn1CCc1ccccc1)N1CCSCC1 (stereo unspecified) | 1% | 0% | -14% | -1% | 2%
CC(C)(C)C1CCC(=NNc2ccc(S(N)(=O)=O)cc2[N+](=O)[O-])CC1 (stereo unspecified) | 11µM* | 3% | -20% | ? | -6%
CCCS(=O)(=O)N1CC(=O)N(c2cccc(F)c2)C(C)(C(=O)NC2CCCCCC2)C1 (stereo unspecified) | -1% | 0% | 25% | 0% | 4%
Cc1nc2ccccc2n1/N=C/c1ccc([N+](=O)[O-])s1 | -62% | 0% | ? | 6.3µM* | ?
CCCCN=C1NN=C(c2cccc([N+](=O)[O-])c2)CS1 | -9% | 18% | 30% | 0% | 2%
CCc1noc(C)c1C(=O)OCC(=O)N1CCc2ccccc21 | -28% | 0% | 15% | -11% | 14%
Cc1nc2nc(NC(=O)C(C)C)[nH]n2c(=O)c1Cc1ccccc1 | -13% | 1% | 22% | -26% | 4%
COc1ccc(Cn2nnnc2CN2CCC(c3nc4ccccc4s3)CC2)cc1 | -21% | -1% | 23µM* | 1% | -3%
